{
  "source": "PubChem BioAssay (NCATS)",
  "note": "Results filed as inconclusive are left out. Entries that show only a call come without a potency. Active and inactive are the calls of the source. The call rests on the fitted dose curve; in most records, active means well fitted inhibition curve with a large enough effect; inconclusive means small, poorly fitted or top-dose-only effect; inactive means no such curve, though single readings can be large or run the other way. Potency means the concentration at half of the fitted maximal effect.",
  "data": [
    {"molecular_target": "Tumor susceptibility gene 101 protein (Homo sapiens) (UniProt Q99816)", "sequence (Q99816 whole entry, looked up, the tested form may be a part)": "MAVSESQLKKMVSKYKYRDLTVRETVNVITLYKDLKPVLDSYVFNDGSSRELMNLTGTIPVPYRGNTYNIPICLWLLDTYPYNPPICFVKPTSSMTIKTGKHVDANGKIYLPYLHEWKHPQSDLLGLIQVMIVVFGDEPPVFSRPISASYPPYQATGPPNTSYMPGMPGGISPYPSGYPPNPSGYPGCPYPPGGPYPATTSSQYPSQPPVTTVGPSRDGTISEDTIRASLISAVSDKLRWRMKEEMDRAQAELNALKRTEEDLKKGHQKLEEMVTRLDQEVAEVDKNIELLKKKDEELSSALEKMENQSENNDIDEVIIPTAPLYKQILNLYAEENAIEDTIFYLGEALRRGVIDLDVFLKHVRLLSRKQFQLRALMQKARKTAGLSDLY", "assay": "qHTS Assay for Iinhibitors of HIV-1 Budding by Blocking the Interaction of PTAP/TSG101: Hit Validation (AID 651600); further: nearly all actives have a fitted effect of over 70% in size", "details": "PTAP peptide/TSG101 UEV interaction, biochemical assay; series mostly up to 57.5 µM", "how_it_was_run": "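Fluorescence polarization binding assay: Tsg101 binding domain (10 uM) mixed with compounds and FITC-labeled PTAP peptide (50 nM) in HEPES pH 7.5, 0.15 M NaCl, 0.01% Tween 20, EDTA, TCEP; 20 min at r.t.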", "values": [
      {"smiles": "NC(=O)c1ccccc1NCC(=O)c1ccc(F)cc1", "Potency": "inactive"},
      {"smiles": "CCn1c(/C=C/c2cc[n+](C)cc2)nc2ccccc21", "Potency": "inactive"},
      {"smiles": "CC(=O)Nc1ccc(S(=O)(=O)Nc2nc3n(n2)C(c2ccccc2)C=C(c2ccc(Cl)cc2)N3)cc1", "note": "(stereo unspecified)", "Potency": "inactive"},
      {"smiles": "O=C1c2cccc3c([N+](=O)[O-])ccc(c23)C(=O)N1c1ccc(Cl)cn1", "Potency": "inactive"},
      {"smiles": "Fc1ccc(C2=CC(c3ccco3)n3ncnc3N2)cc1", "note": "(stereo unspecified)", "Potency": "inactive"},
      {"smiles": "CCN(CC)c1ccc2c(-c3ccc(S(=O)(=O)O)cc3S(=O)(=O)[O-])c3ccc(=[N+](CC)CC)cc-3oc2c1", "Potency": "11.6 µM (active)"},
      {"smiles": "COc1ccc(-c2cc(C(=O)N3CC(C)CC(C)C3)c3ccccc3n2)cc1OC", "note": "(stereo unspecified)", "Potency": "inactive"},
      {"smiles": "O=[N+]([O-])c1cc(Br)cc(/C=N/n2cnnc2)c1O", "Potency": "inactive"},
      {"smiles": "Cc1ccccc1-n1c(SCc2c(C)noc2C)nnc1-c1cccnc1", "Potency": "inactive"},
      {"smiles": "O=c1cc2oc3cc(O)c(O)cc3c(-c3ccccc3O)c-2cc1O", "Potency": "13 µM (active)"},
      {"smiles": "CC1=CC(=C(C#N)c2nc3ccccc3s2)C=C(C)N1c1ccc(F)cc1F", "Potency": "13 µM (active)"},
      {"smiles": "CN(C)c1ccc(/C=C2\\SC(=O)N(CC(O)Cn3c4ccccc4c4ccccc43)C2=O)cc1", "note": "(stereo unspecified)", "Potency": "16.3 µM (active)"},
      {"smiles": "COc1ccc2c(C=Nc3c(C)n(C)n(-c4ccccc4)c3=O)c(O)n(Cc3ccco3)c(=O)c2c1", "Potency": "29.1 µM (active)"},
      {"smiles": "CCCCNc1c2c3c(cccc3n(C)c1=O)C(=O)c1ccccc1-2", "Potency": "5.8 µM (active)"},
      {"smiles": "Cc1cccc(NC(=S)NCCC(c2ccccc2)c2ccccc2)c1", "Potency": "inactive"},
      {"smiles": "Cc1ccc2nc(-c3ccco3)c(Nc3ccccc3)n2c1", "Potency": "inactive"}
    ]}
  ]
}
